Measurements from PubChem BioAssay (Tox21).
Several values for one entry are separate records, joined by “and”; a condition that tells them apart may be missing. Equal values may be shown once. Results filed as inconclusive are left out. A call without a number means that no potency is given here. Some structures have more than one record in an assay (separate samples or runs), and their calls can disagree. Activity calls are given as the source filed them. Unless noted, calls follow the shape of the dose curve; as a rule, active = well fitted curve in the direction sought with a large enough effect in the repeat runs; inconclusive = weak or mixed curves; inactive = no such curve, though single readings can be large; an effect the other way counts as inactive or inconclusive.

Columns and labels:
[1] = qHTS assay to identify small molecule agonists of the RXR signaling pathway - cell viability counter screen (AID 1159529); conditions: RXR-alpha-bla HEK293T viability, CellTiter-Glo, 16 h; series mostly up to 76.8 µM; also: nearly all actives have a fitted effect of over 50% in size; also: potency is read from the fitted curve at half-maximal effect
Procedure, shortened: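 Luminescence from CellTiter-Glo (30 min, RT) measured viability in the same wells as the beta-lactamase reporter readout. Cells: GeneBLAzer RXR-alpha HEK 293T, 2% charcoal-stripped FBS. Compound exposure 16 hr, 37 C.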

[2] = qHTS assay to identify small molecule antagonists of the retinoid acid receptor (RAR) signaling pathway - cell viability counter screen (AID 1159551); conditions: C3RL4 cells viability, ATP luminescence (CellTiter-Glo), 6 h; series mostly up to 92.4 µM; also: nearly all actives have a fitted effect of over 35% in size
Procedure, shortened: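 Seed C3RL4 cells; next day add compound, then retinol to 1 uM final; incubate 6 h at 37 C; add CellTiter-Glo; read luminescence after 30 min at RT.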

[3] = qHTS assay to identify small molecule antagonists of the retinoic acid receptor (RAR) signaling pathway (AID 1159552; also: nearly all actives have a fitted effect of over 50% in size); conditions: C3RL4 RARE luciferase reporter, retinol-stimulated, 6 h; series mostly up to 92.4 µM
Procedure, shortened: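 Luminescence from a RARE luciferase reporter in C3RL4 cells served as read-out. Cells received compounds together with 1 uM final retinol and incubated 6 hr at 37 C before detection reagent was added for 30 min at room temperature.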

[4] = qHTS assay to identify small molecule agonists of the retinoic acid receptor (RAR) signaling pathway (AID 1159553); conditions: C3RL4 RARE luciferase reporter, agonist, 6 h; series mostly up to 73.3 µM; also: potency is read from the fitted curve at half-maximal effect
Procedure, shortened: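 Activation of retinol signaling was monitored via a RARE luciferase reporter in C3RL4 cells. After 6 hr compound treatment at 37 C, detection reagent was added for 30 min at room temperature before luminescence reading.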

[5] = qHTS assay to identify small molecule antagonists of the estrogen related receptor (ERR) signaling pathway from Tox21 library - cell viability counter screen (AID 1224834); conditions: ERR reporter cells viability, CellTiter-Fluor, 17.5 h; series mostly up to 92.4 µM; also: nearly all actives have a fitted effect of over 30% in size
Procedure, shortened: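 CellTiter-Fluor fluorescence measured; ERR cells; 17.5 h compound incubation at 37 C; 30 min reagent step.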

[6] = target: Luciferin 4-monooxygenase (Photinus pyralis) (UniProt P08659); assay: qHTS assay to identify small molecule inhibitors of firefly luciferase (AID 1224835); also: nearly all actives have a fitted effect of over 25% in size; also: potency is read from the fitted curve at half-maximal effect; conditions: purified P. pyralis luciferase, luminescence inhibition; series mostly up to 115 µM
Chain of Luciferin 4-monooxygenase (Photinus pyralis) (P08659 whole entry, looked up): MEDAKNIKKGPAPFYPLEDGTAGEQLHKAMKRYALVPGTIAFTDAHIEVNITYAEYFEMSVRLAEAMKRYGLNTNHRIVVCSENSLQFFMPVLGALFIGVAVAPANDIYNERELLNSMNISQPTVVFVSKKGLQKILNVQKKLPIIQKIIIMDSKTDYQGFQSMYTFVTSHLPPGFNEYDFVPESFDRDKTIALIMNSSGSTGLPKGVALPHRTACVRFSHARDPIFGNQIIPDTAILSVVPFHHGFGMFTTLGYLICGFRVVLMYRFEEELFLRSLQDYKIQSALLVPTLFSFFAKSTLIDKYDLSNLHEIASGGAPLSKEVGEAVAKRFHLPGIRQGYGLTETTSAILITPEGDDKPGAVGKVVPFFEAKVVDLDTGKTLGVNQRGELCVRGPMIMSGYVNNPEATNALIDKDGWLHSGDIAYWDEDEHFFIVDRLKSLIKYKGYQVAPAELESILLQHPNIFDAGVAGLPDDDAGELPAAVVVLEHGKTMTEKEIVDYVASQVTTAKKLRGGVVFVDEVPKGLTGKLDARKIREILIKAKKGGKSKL
Procedure, shortened: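 Quantitative HTS format; KM concentrations of both substrates. Purified P. pyralis FLuc activity quantified from luminescence images.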

[7] = qHTS assay to identify small molecule agonists of the constitutive androstane receptor (CAR) signaling pathway - cell viability counter screen (AID 1224836); conditions: HepG2-CYP2B6-hCAR viability, CellTiter-Fluor, 23 h, PK11195 added to every well; series mostly up to 92.4 µM; also: nearly all actives have a fitted effect of over 45% in size
Procedure, shortened: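 Viability read-out: CellTiter-Fluor fluorescence after 23 h compound exposure at 37 C/5% CO2 in double-stable HepG2-CYP2B6-hCAR cells, with PK11195 present at 0.75 uM final; compounds tested in 15-point titration.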

[8] = target: Nuclear receptor subfamily 1 group I member 3 (Homo sapiens) (UniProt Q14994); assay: qHTS assay to identify small molecule antagonists of the constitutive androstane receptor (CAR) signaling pathway (AID 1224838); conditions: HepG2-CYP2B6-hCAR luciferase, CITCO-stimulated, 24 h; series mostly up to 92.4 µM;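 also: HepG2 cells stably expressing hCAR with CYP2B6 luciferase reporter stimulated by CITCO; nearly all actives have a fitted effect of over 40% in size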
Chain of Nuclear receptor subfamily 1 group I member 3 (Homo sapiens) (Q14994 whole entry, looked up): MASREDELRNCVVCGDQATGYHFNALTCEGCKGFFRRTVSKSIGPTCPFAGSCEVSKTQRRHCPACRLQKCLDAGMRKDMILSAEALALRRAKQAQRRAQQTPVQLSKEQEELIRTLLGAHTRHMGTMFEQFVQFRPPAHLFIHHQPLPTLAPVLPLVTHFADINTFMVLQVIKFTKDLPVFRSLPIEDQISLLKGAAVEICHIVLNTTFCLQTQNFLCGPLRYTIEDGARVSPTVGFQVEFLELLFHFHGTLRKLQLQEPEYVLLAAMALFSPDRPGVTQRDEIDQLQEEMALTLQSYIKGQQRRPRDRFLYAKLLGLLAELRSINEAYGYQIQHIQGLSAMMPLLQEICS
Procedure, shortened: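 Reporter luminescence was quantified after 24 h exposure of hCAR/CYP2B6-2.2kb double-stable HepG2 cells to compounds at 15 concentrations in the presence of 50 nM CITCO final.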

[9] = target: Nuclear receptor subfamily 1 group I member 3 (Homo sapiens) (UniProt Q14994); assay: qHTS assay to identify small molecule agonists of the constitutive androstane receptor (CAR) signaling pathway (AID 1224839); conditions: HepG2 hCAR CYP2B6-luciferase, agonist mode, 24 h; series mostly up to 92.4 µM; also: nearly all actives have a fitted effect of over 15% in size; also: potency is read from the fitted curve at half-maximal effect
Procedure, shortened: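 Luminescence read-out (ONE-Glo, 30 min, room temperature) from double-stable HepG2-CYP2B6-hCAR cells exposed 24 h to 15-point compound series in presence of 0.75 uM PK11195 final.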

[10] = qHTS assay to identify small molecule antagonists of the estrogen related receptor signaling pathway with the pleiotropic PPARgamma coactivator (PGC) from Tox21 10K library - cell viability counter screen (AID 1224840; active = well fitted cell-killing curve with a large enough effect in the repeat runs, not every such curve was filed as active; also: nearly all actives have a fitted effect of over 40% in size); conditions: PGC/ERR reporter cells viability, CellTiter-Fluor, 17.5 h; series mostly up to 92.4 µM
Procedure, shortened: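 Here the PGC/ERR cells serve as a cytotoxicity control: they are exposed to compounds for 17.5 hours at 37 C, and live-cell signal is quantified using CellTiter-Fluor fluorescence.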

[11] = target: Thyrotropin receptor (Homo sapiens) (UniProt P16473); assay: qHTS assay to identify small molecule agonists of the thyroid stimulating hormone receptor (TSHR) signaling pathway (AID 1224843; calls by dose curve; also: nearly all actives have a fitted effect of over 45% in size); conditions: TSHR-HEK293 cells, cAMP HTRF, agonist mode, 30 min; series mostly up to 92.4 µM
Chain of Thyrotropin receptor (Homo sapiens) (P16473 whole entry, looked up): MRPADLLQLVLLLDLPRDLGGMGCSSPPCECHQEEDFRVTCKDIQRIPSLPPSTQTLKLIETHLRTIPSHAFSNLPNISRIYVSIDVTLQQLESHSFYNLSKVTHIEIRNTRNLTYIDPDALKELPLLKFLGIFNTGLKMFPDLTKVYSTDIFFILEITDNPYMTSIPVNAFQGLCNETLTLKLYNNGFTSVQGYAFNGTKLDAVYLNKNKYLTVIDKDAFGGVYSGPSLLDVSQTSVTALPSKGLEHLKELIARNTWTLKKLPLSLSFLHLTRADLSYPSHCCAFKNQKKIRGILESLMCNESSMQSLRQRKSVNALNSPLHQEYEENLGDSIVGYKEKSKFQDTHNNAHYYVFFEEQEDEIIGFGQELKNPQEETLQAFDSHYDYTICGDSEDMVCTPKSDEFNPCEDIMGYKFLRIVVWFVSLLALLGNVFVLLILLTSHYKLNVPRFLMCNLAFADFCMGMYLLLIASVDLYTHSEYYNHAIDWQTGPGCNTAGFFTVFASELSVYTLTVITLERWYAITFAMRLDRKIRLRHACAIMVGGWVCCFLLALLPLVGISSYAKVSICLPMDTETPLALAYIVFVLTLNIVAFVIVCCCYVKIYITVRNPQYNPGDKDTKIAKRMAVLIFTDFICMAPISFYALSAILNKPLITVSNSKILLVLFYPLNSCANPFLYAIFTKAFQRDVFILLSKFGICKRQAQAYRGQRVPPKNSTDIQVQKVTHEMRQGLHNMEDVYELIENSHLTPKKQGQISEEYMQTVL
Procedure, shortened: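 Cell line HEK293 with TSHR; density 800/well. Exposure 30 min RT. Readout HTRF cAMP (cAMP-d2/anti-cAMP-cryptate), 1 h RT before reading.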

[12] = qHTS assay to identify small molecule antagonists of the estrogen related receptor signaling pathway with the pleiotropic PPARgamma coactivator (PGC) from Tox21 10K library (AID 1224841; call rule not given here; also: actives are mostly falling curves and most rising ones were filed inactive; nearly all actives have a fitted effect of over 50% in size); conditions: PGC/ERR reporter cell line, ONE-Glo luciferase, 18 h; series mostly up to 92.4 µM
Procedure, shortened: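 Each well held 2,000 PGC/ERR cells, pre-incubated six hours (37 C, 5% CO2). Test substances in DMSO were added by pin tool and left for 18 h at 37 C before luciferase detection by One-Glo.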

[13] = qHTS assay to identify small molecule agonists of the estrogen related receptor signaling pathway with the pleiotropic PPARgamma coactivator (PGC) from Tox21 10K library (AID 1224842); conditions: PGC/ERR reporter cell line, luciferase ONE-Glo, 18 h; series mostly up to 92.4 µM; also: nearly all actives have a fitted effect of over 15% in size; also: potency is read from the fitted curve at half-maximal effect
Procedure, shortened: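 PGC/ERR reporter cells (NTP line) were seeded 2,000 per well, rested 6 h at 37 C/5% CO2, then pin-dosed with compounds in DMSO for 18 h at 37 C; luciferase read by One-Glo luminescence after 30 min at room temperature.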

[14] = qHTS assay to identify small molecule antagonists of the constitutive androstane receptor (CAR) signaling pathway - cell viability counter screen (AID 1224837); conditions: HepG2-CYP2B6-hCAR viability, CellTiter-Fluor, 23 h, co-treated with 50 nM CITCO; series mostly up to 92.4 µM; also: nearly all actives have a fitted effect of over 45% in size
Procedure, shortened: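 Using CellTiter-Fluor, viability is scored in HepG2 cells stably carrying hCAR and a 2.2kb CYP2B6 reporter after 23 hr compound exposure across 15 concentrations, with CITCO present at 50 nM.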

SMILES | Potency [1] | Potency [2] | Potency [3] | Potency [4] | Potency [5] | Potency [6] | Potency [7] | Potency [8] | Potency [9] | Potency [10] | Potency [11] | Potency [12] | Potency [13] | Potency [14]
NNCc1ccccc1 | inactive | inactive | inactive | 2.48 µM (active) | inactive | 10.2 µM (active) | inactive | inactive | 62.3 µM (active) | inactive | inactive | – | – | –
O=C1CC(=O)NC(=O)N1 | inactive | inactive | inactive | inactive | inactive | inactive | inactive | inactive | inactive | inactive | inactive | – | – | –
CCC(C)C(C)(COC(N)=O)COC(N)=O (stereo unspecified) | inactive | inactive | inactive | inactive | inactive | inactive | inactive | – | inactive | inactive | inactive | inactive | inactive | –
CCN(CC)CCOC(=O)C(O)(c1ccccc1)c1ccccc1 | inactive | inactive | inactive | inactive | inactive | inactive | inactive | – | inactive | – | inactive | inactive | inactive | –
O=C(Cl)/C=C/C(=O)Cl | inactive | inactive | inactive | inactive | inactive | – | inactive | – | – | inactive | – | – | inactive | inactive
Cc1ccc2cc(C)ccc2c1 | inactive | inactive | inactive | inactive | inactive | – | inactive | inactive | inactive | – | – | inactive | inactive | inactive
CC(C)NCC(O)c1ccc([N+](=O)[O-])cc1 (stereo unspecified) | inactive | inactive | inactive | inactive | inactive | inactive | inactive | – | inactive | inactive | inactive | – | – | –
Cc1ccc(-c2nc3ccc(C)cn3c2CC(=O)N(C)C)cc1 | inactive | inactive | inactive | 23.7 µM (active) | inactive | – | inactive | inactive | – | inactive | inactive | inactive | 10.6 µM (active) | inactive
N#CN=C1SCCN1Cc1ccc(Cl)nc1 | inactive | inactive | inactive | inactive | inactive | inactive | inactive | – | – | inactive | inactive | inactive | inactive | –
COC1=CC(=O)O[C@@H](/C=C/c2ccccc2)C1 | inactive | inactive | inactive | 24.7 µM (active) | inactive | inactive | inactive | – | – | inactive | inactive | inactive | – | –
CCOC(=O)C(SP(=S)(OC)OC)c1ccccc1 (stereo unspecified) | inactive | inactive | inactive | – | inactive | inactive | inactive | – | 30.6 µM (active) | inactive | inactive | inactive | inactive | inactive
C#CCOC(=O)/C=C(C)/C=C/CC(C)CCCC(C)C (stereo unspecified) | inactive | inactive | – | inactive | inactive | inactive | inactive | inactive | inactive | inactive | inactive | inactive | inactive | inactive
O=C(O)C(F)(F)C(F)(F)C(F)(F)C(F)(F)C(F)(F)C(F)(F)F | inactive | inactive | – | inactive | inactive | – | inactive | inactive | inactive | – | inactive | – | – | inactive
C[C@H](CN1CCOCC1)C(C(=O)N1CCCC1)(c1ccccc1)c1ccccc1 | inactive | inactive | – | inactive | inactive | inactive | inactive | – | – | inactive | – | – | inactive | –
Oc1ccc(Cc2ccc(O)cc2)cc1 | inactive | inactive | inactive | – | inactive | 40.2 µM (active) | inactive | – | 54.9 µM (active) | inactive | inactive | inactive | inactive | inactive
C(COCC1CO1)OCC1CO1 (stereo unspecified) | inactive | inactive | inactive | – | inactive | inactive | inactive | – | inactive | inactive | inactive | inactive | inactive | inactive
ClC(Cl)(Cl)Cl | inactive | inactive | inactive | – | inactive | inactive | inactive | – | inactive | inactive | inactive | inactive | inactive | inactive
CC(C)(N)Cc1ccc(Cl)cc1 | inactive | inactive | inactive | inactive | – | inactive | inactive | inactive | inactive | inactive | inactive | – | – | inactive
CC(C)(C)c1cc(O)ccc1O | 21.9 µM (active) and 24.5 µM (active) | – | inactive | inactive | inactive | 71 µM (active) and inactive | inactive | – | 54.5 µM (active) and 61.1 µM (active) | inactive | – | – | – | inactive
CC(Cc1ccccc1)NCCn1cnc2c1c(=O)n(C)c(=O)n2C (stereo unspecified) | inactive | inactive | inactive | – | – | inactive | inactive | – | – | inactive | inactive | inactive | inactive | inactive
CC#Cc1cc(C)nc(Nc2ccccc2)n1 | inactive | inactive | inactive | – | inactive | 39.9 µM (active) | inactive | inactive | 30.6 µM (active) | inactive | inactive | – | – | inactive
CCOC(=O)COc1ccc(Cl)cc1Cl | inactive | inactive | inactive | – | inactive | 35.6 µM (active) | inactive | inactive | – | inactive | – | – | – | inactive
